# In the library only some 9.5% were active in any assay of this set; here they are far more common.
# Tau ThT inhib – inhibitors of human tau fibril formation, thioflavin T binding. AID 1460. recombinant tau K18 P301L, heparin-induced fibrillization, ThT fluorescence. Potency, µM (series often up to 57.4 µM), for inactives: at the highest dose activity, negative = inhibition, hits mostly inhibitors. P10636. 2.1% of 270,000 active; note: nearly all actives have a fitted effect of over 55% in size
# Target sequence (P10636 561-689 P618L limits assumed): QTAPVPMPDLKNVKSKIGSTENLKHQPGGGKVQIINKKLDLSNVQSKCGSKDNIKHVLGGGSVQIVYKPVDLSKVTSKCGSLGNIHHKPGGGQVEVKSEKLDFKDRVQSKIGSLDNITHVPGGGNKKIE
#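 In this qHTS, human K18 P301L tau is incubated with compound and heparin for 6 hr at 37 C, and Thioflavin T fluorescence then reports fibril load.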
# Tau fibril FP – blocks human tau fibril formation measured by polarization; P10636; K18 P301L tau heparin fibrillization, Alexa594 FP, 6 h; Potency, µM (doses to about 57.7 µM), inactives show at the top dose activity, negative = inhibition, most hits filed as inhibitors; 0.39% of 280,000 active; note: nearly all actives have a fitted effect of over 55% in size
#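 Heparin (20 uM) drove fibril formation of recombinant tau K18 P301L, 15 uM unlabeled with 0.24 uM Alexa 594 label, for 6 hr at 37 C in 100 mM sodium acetate pH 7. Fluorescence polarization (555/632 nm) read 1 hr after 30 uM ThT.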
# HPGD block – inhibitors of human 15-hydroxyprostaglandin dehydrogenase (HPGD) | purified HPGD, NADH fluorescence kinetic, PGE2 substrate | Potency, µM, without a hit: at the top dose activity change, negative = inhibition, hits mostly inhibitors | 4.3% of 150,000 active | AID 894; active = well fitted inhibition curve with a large enough effect, not every such curve was filed as active; inconclusive = small, poorly fitted or top-dose-only effect, or another doubt; inactive = no such curve, though single readings can be large or run the other way
#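 20 nM HPGD preincubated 15 min at room temperature with compound in 50 mM Tris-HCl pH 8, 0.01% Tween 20. Started with 1 mM NAD+ and 30 uM prostaglandin E2; NADH fluorescence (360/450 nm) read 5 times over 30-s intervals, last minus first.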
# ALDH1A1 inh – ALDH1A1 (human) enzyme inhibition | Purified ALDH1A1, NADH fluorescence, propionaldehyde substrate | AID 1030 | P00352 | 7.3% of 220,000 active | Potency, µM (top dose mostly 75.3 µM), inactives show top-dose activity, negative = inhibition, most hits filed as inhibitors; active = well fitted inhibition curve with a large enough effect, not every such curve was filed as active; inconclusive = small, poorly fitted or top-dose-only effect, or another doubt; inactive = no such curve, though single readings can be large or run the other way;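 note: plate controls were no enzyme wells and a reference inhibitor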
# Target sequence (P00352 whole entry, looked up): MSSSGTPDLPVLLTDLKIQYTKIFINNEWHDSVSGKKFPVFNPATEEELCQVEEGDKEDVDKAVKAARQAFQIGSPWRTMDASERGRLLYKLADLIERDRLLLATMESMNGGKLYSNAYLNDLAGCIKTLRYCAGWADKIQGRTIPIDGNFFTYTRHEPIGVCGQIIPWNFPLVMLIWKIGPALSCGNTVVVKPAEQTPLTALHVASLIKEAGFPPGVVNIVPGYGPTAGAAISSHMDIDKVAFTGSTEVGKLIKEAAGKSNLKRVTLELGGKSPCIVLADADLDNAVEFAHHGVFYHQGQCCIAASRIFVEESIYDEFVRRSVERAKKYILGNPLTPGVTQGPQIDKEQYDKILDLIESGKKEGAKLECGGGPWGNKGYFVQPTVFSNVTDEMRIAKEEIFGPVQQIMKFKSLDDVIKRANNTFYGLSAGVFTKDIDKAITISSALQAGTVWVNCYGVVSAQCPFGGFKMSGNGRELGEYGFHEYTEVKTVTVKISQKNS
# NPSR antagonist – neuropeptide S receptor (human) antagonism, cAMP; Q6W5P4; CHO-NPSR cells, cAMP TR-FRET, antagonist mode; Potency, µM (titrated, usually from 38.3 µM), for the others: top-dose activity change, negative = inhibition, most hits filed as inhibitors; 1% of 220,000 active; note: nearly all actives have a fitted effect of over 50% in size
# Tau fluor cs – counter-screen for tau fibril formation inhibitors; Potency, µM (titrated, usually from 57.7 µM), inactives show top-dose activity change, negative = decrease; tau K18 P301L Alexa594 fluorescence, heparin fibrillization; AID 1463; 0.93% of 280,000 active; note: nearly all actives have a fitted effect of over 55% in size
#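 Human tau K18 P301L (15 uM unlabeled, 0.24 uM Alexa 594-labeled) in 100 mM sodium acetate pH 7 with 20 uM heparin, 6 hr at 37 C. ThT 30 uM added, 1 hr ambient; Alexa 594 FP and total fluorescence read at 555/632 nm.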
# * marks the source's active call; other numbers are inactive results; ? = inconclusive; / = not tested or not shown; [ ] = another dose, or the depositor's remark. Unless noted, calls come from the whole dose curve; as a rule, active = well fitted curve in the direction sought with a large enough effect; inconclusive = small, poorly fitted or top-dose-only effect, or another doubt; inactive = no such curve, though single readings can be large; an effect the other way counts as inactive or inconclusive. Unless noted, % is set by controls: 0 for no effect and ±100 for the full control effect; potency is the fitted concentration of half-maximal effect.
SMILES,Tau ThT inhib,Tau fibril FP,HPGD block,ALDH1A1 inh,NPSR antagonist,Tau fluor cs
COc1ccccc1-c1noc(-c2ccc(NC3CCCC3)c([N+](=O)[O-])c2)n1,4.6%,-6.0%,/,/,/,-3.5%
O=C(CCc1nc(-c2ccccc2F)no1)NC1CCCCCC1,0.7%,3.6%,28.2µM*,-10.6%,-7.3%[46.1 µM],6.8%
O=C1CSC(=S)N1/N=C\c1ccc(Cl)c([N+](=O)[O-])c1,/,/,-18.3%,-15.8%[13.5 µM],/,/
CC(=O)N1CC[n+]2c(-c3ccc(Cl)cc3)csc21,28.2µM*,?,17.8µM*,?,8.0%,-25.4%
N=C1C(c2ccccc2)=C(O)C2CCc3ccccc3N12 (centres undefined),-5.7%,5.1%,15.8µM*,8.3%,?,5.9%
Cc1cc2oc(=O)cc(-c3ccccc3)c2c(C)c1-c1ccoc1,-17.0%[81.4 µM],4.5%[81.3 µM],-6.4%,?,/,-3.6%[81.3 µM]
COc1cccc(/C=N/NC(=O)c2cc(-c3ccc(C)cc3)n[nH]2)c1O,/,/,39.8µM*,-0.7%,/,/
CC(C)Cn1cc(C(=O)N2CCOCC2)c2c3ccccc3n(C)c2c1=O,-8.5%,-5.8%,/,9.7%,-10.4%[46.1 µM],-18.2%
O=C(NCCC1=CCCCC1)c1ccc([N+](=O)[O-])cc1,?,?,-16.6%,-10.5%,-3.3%,-15.4%
CCNc1nc(N)nc(Oc2ccc(OCCOc3ccc(Cl)cc3Cl)nn2)n1,-3.0%,2.7%,1µM*,-2.5%,-6.0%[46.1 µM],-5.6%
COc1cc(/C=C/c2ccc3c([N+](=O)[O-])cccc3n2)ccc1OCC(=O)O,3.16µM*,-0.7%,/,/,-2.3%,-16.4%
COc1cc(C(c2c(C)[nH][nH]c2=O)c2c(C)[nH][nH]c2=O)ccc1OS(=O)(=O)c1ccccc1,?,6.3%,-8.1%,1.58µM*,1.9%[46.1 µM],-17.0%
CC(=O)C1C(=O)c2c(cccc2[N+](=O)[O-])C1=Nc1ccc(S(N)(=O)=O)cc1 (centres undefined),12.6µM*,?,/,22.4µM*,28.1%,?
CCOc1ccc(C2c3c(oc4ccccc4c3=O)C(=O)N2Cc2ccc3c(c2)OCO3)cc1 (centres undefined),1.7%,-10.6%,/,/,/,-2.2%
Cc1nc([N+](=O)[O-])c(Sc2nc3ccccc3[nH]2)n1Cc1ccccc1,?,-4.2%,-4.1%,-8.5%,-21.6%[46.1 µM],-22.5%
NS(=O)(=O)c1ccc(NC(=O)C2Cc3ccccc3N2C(=O)c2ccccc2)cc1 (centres undefined),-0.4%,-2.7%,/,/,/,-2.0%
CC(C)n1c(SCC(=O)c2ccc(F)cc2)nc2c(sc3ccccc32)c1=O,-0.5%,-5.9%,/,/,/,-6.1%
COc1cc(C(=O)N2CCC(n3c(C)nc4cc(F)ccc43)CC2)cc(OC)c1OC,-6.3%,-8.4%,-12.3%,8.1%,15.4%,-8.8%
C[N+]1(CCC[N+]2(C)C[C@H]3[C@H](C2)[C@H]2C=C[C@@H]3CC2)CCOCC1 (some centres undefined),/,/,3.16µM*,7.1%[13.5 µM],/,/
O=[n+]1c2c(n([O-])c3cc(Br)ccc31)CCCC2,-0.8%,4.1%,-10.4%,-6.1%,-11.3%,5.2%
COC(=O)c1ccccc1NC(=S)NC(=O)c1ccc(C)cc1,?,0.0%,-29.7%,?,15.8%,-21.1%
CC(C)CC(c1nnnn1Cc1ccccc1)N1CCN(C(=O)c2ccco2)CC1 (centres undefined),-12.5%,-0.5%,-0.1%,25.1µM*,?,-9.2%
CC1=CC(=O)C2C(C)(C)CCC[C@@]2(C)[C@@]1(O)CCc1ccoc1 (some centres undefined),?,-4.1%,-8.5%,?,/,-17.1%
CCOc1ccc(CCNC(=O)Cn2ccc3cc(S(=O)(=O)N4CCCCC4)ccc32)cc1,-4.5%,2.3%,/,/,/,-22.3%
Cc1ccccc1NS(=O)(=O)c1ccc2[nH]cc(C(=O)NC3CCCCC3)c(=O)c2c1,8.2%,28.2µM*,/,/,/,?
SMILES,Tau ThT inhib,Tau fibril FP,HPGD block,ALDH1A1 inh,NPSR antagonist,Tau fluor cs
Cn1c(=O)c2c(ncn2C[C@@H](O)CO)n(C)c1=O,/,/,-12.5%,-0.1%[20.9 µM],/,/
CCOC(=O)C1=C2NC(=O)c3ccccc3N2C(=O)C1,-17.3%,-0.7%,/,25.1µM*,-19.2%,-8.1%
CN(C)/C=C/c1oc2ccc(O)cc2c1[N+](=O)[O-],11.2µM*,4.7%,/,15.0%,-46.3%,-12.6%
CC1(C)CC(=O)C(C=NCCc2ccccn2)=C(O)C1,-1.0%,2.2%,3.4%,2.7%,4.2%[46.1 µM],6.4%
Cc1ccc(NC(=O)/C=C\C(=O)NCC(=O)O)cc1C,-14.7%,-0.1%,-18.5%,5.01µM*,4.5%,4.1%
COc1ccc(NC(=O)C/C(C)=N/NC(=O)C(=O)Nc2cccc(Cl)c2C)c(OC)c1,?,-14.9%,/,1.26µM*,6.0%,-28.8%
O=C(CCCn1c(=O)[nH]c2ccsc2c1=O)N1CCCCC1,1.9%,-9.4%,14.1µM*,-6.8%,-6.8%[46.1 µM],1.4%
COc1ccc(C(=O)CC2(O)C(=O)N(CCc3ccccc3)c3ccc(Br)cc32)cc1OC (centres undefined),-15.8%,2.2%,/,/,/,?
CC1CCc2c(sc(NC(=O)c3ccc(Cn4cc([N+](=O)[O-])cn4)o3)c2C#N)C1 (centres undefined),?,-0.4%,-21.5%,25.1µM*,-3.7%[46.1 µM],?
COc1ccc(CCNC(=O)C23CN(Cc4ccccc4)CC2C(c2cccc([N+](=O)[O-])c2)=NO3)cc1 (centres undefined),-17.1%,15.1%,-25.1%,8.91µM*,-0.6%[46.1 µM],-19.9%
COC(=O)c1ccccc1NC(=O)c1cnc(Nc2ccc(OC)cc2)c2ccccc12,?,0.3%,/,/,/,4.47µM*[quencher]
CCCC[C@@H]1C[C@H]1C(NC(=O)c1ccccc1)c1ccc(-c2ccccc2)cc1 (some centres undefined),10.0%,8.2%,-17.4%,-1.5%,/,5.0%
O=C(/C=C(\c1ccccc1)n1cncn1)c1ccccc1,-5.3%,-1.7%,-1.8%,?,4.1%,-2.0%
CCc1cccc(CC)c1NC(=S)NCCc1c(C)[nH]c2ccccc12,-13.4%,?,-4.2%,-8.0%,-32.6%,?
CCOC(=O)c1cc2c(C)[nH]c(C)c2cc(C(=O)OCC)c1=O,?,-14.9%,/,25.1µM*,16.6%,-19.0%
CCN(Cc1ccccc1)C(=O)c1cc(-c2ccccc2)n[nH]1,-15.2%,2.6%,/,/,/,-23.5%
Cc1ccc(S(=O)(=O)Oc2ccc(/C=N/NC(=O)c3cccnc3)cc2)cc1,-7.1%,?,/,12.6µM*,-15.3%,?
Cc1ccc(NC(=O)CSc2nccn2-c2ccccc2)cc1,4.8%,-1.8%,/,/,/,-8.5%
